Where a chain is given by its changes, count along the chain named. In all, about 24,000 sequences were measured (“enrichment r”: median about 0.99, highest 2% from about 3.7 on). Many of the other results were omitted from the sample, so the highest values are more common in it than they were.
T1: UNK ZnF1-3 (human, UniProt Q9C0B0 31-174)
T1 sequence: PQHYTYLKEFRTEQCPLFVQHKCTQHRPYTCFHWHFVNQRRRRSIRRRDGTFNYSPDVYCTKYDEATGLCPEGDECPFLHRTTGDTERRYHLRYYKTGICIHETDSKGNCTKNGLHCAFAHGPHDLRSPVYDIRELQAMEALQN

B1: chr1:241675328:241675329:-_ENSG00000091483_ENST00000366560|hu_mus|FALSE|FALSE (ssRNA)
RNA: GGGAGUUCUACAGUCCGACGAUCGCUUUUGUUAACAUGAUCAUUGGGGUGCACAGGCUUCUUGCUGCCAAGUUCACCUCCUAACAUUUCAAUUGCUCUGUUGCUAAUGACUUCAUUUACAUUCAUGUUUGUCUGGGUUCCUGACAACAGAGGAUUGAGCAUCA
B2: chr17:45747064:45747065:+_ENSG00000108424_ENST00000290158|hu_hu|hu_hu_hu_mus_True|38_108 (ssRNA)
RNA: GGGAGUUCUACAGUCCGACGAUCGCCUACAGUCCAUGCUGUUGUGUCUCGAACAACUACACUGGGGUCUUUCAUUAGUUCUAUUAGGGUGGGCAUAGCCUGUAUAACUAAUGGUUUCAGUUGAUUAGGCUCUGGUCCUUCCAACAACAGAGGAUUGAGCAUCA
B3: chr18:10010020:10010021:-_ENSMUSG00000047879_ENSMUST00000092096|mus_hu|FALSE|FALSE (ssRNA)
RNA: GGGAGUUCUACAGUCCGACGAUCCUCGGCAAACUGUGGGAAAGCCAUGUGCAAAAACUGCAGUAGAAUAAUAGGUGGAAUACUGGAAGAAGUUUUAUCCAUGGAAUCAAACAAAUCUCUAAGGGCUGCAGUAAUAUACUGCGCCAACAGAGGAUUGAGCAUCA
B4: chr7:149068622:149068623:-_ENSMUSG00000025139_ENSMUST00000001950|mus_hu|mus_mus_mus_hu_False|68_98 (ssRNA)
RNA: GGGAGUUCUACAGUCCGACGAUCGUGAGGCCUCUGAGUGAGGUUCCUGGUCUGUCCUGGGUUAGAGCUGCUGGUAACACGGAACAUACCAUCUAGAACGUUCCAGUCCCGCCUGACACCUUCAUUCCCAAUGGAGAAGAAAUCCAACAGAGGAUUGAGCAUCA
B5: chr7:141445308:141445309:+_ENSG00000106028_ENST00000265304|hu_hu|hu_hu_hu_mus_False|48_68 (ssRNA)
RNA: GGGAGUUCUACAGUCCGACGAUCUAUGAUUGUUGUUGCUUGCCGCCUCACAUUGUUUUUAUCCAUGUAUUCACCAUAGUCCACUUUCCCUUCCAAAAAUAUACGAGCCCCCUUUUUCACAUACUGAUAUGCCACAUCUCUGAGCAACAGAGGAUUGAGCAUCA
B6: 120768192_120770490_416_CDS_ENSMUSG00000043207_ENSMUST00000058754|mouse|control|control (ssRNA)
RNA: GGGAGUUCUACAGUCCGACGAUCGCUGAAGGUACUUUUAUCCAGUUGAUACAAUCGAGAUUUCUCAAACGUGUCCGAAUCCAUGAUCUGUUCUAACUCUGCUGGUACGCGAGUCGUCGUUUUGUAUAUCCUUCUCUGCCGCUGCAACAGAGGAUUGAGCAUCA
B7: chr1:163117127:163117128:-_ENSG00000143248_ENST00000313961|hu_mus|hu_hu_hu_mus_False|48_78 (ssRNA)
RNA: GGGAGUUCUACAGUCCGACGAUCUGCUACAAAGGAUGUAACUCAACUCACAGGGCAUGAUUUCAUAGCCUGACCAGAUGACUACUUGAUUAACUCCUUAUAAAAUUCAGAGCGCACAAAGCGGGGCAGAGAAUCCUUCUCCAUCAACAGAGGAUUGAGCAUCA
B8: chr15:76909541:76909542:-_ENSMUSG00000033565_ENSMUST00000166610|perfect_dup|motif|central (ssRNA)
RNA: GGGAGUUCUACAGUCCGACGAUCAACAUGAUCAAUAAUUUAUACACAUGGAGAGUAAUACAAAAAAAUAAGGAAUAAAAGCGGAAGAUCUAACUACUCCGACCUUCACAAUUCCAGCUACUUGAUAAUAAUAGGAGUAACCCACAACAGAGGAUUGAGCAUCA
B9: chr15:76909541:76909542:-_ENSMUSG00000033565_ENSMUST00000166610|perfect_dup|FALSE|FALSE (ssRNA)
RNA: B8 RNA with G82U, G83A
B10: chr20:57570089:57570090:+_ENSG00000101158_ENST00000344018|hu_mus|FALSE|FALSE (ssRNA)
RNA: GGGAGUUCUACAGUCCGACGAUCACUCCCACACACACACAUACAACUCAACAUUACUCUUGGAAACUUAAAGUAACUGACCAUCUGGGUCAUAGGAAGGAAACUUACAUAAACCCUUCAUGAAGUGUCCCAGCUGCUAGAUUCCAACAGAGGAUUGAGCAUCA
B11: chr1:163117127:163117128:-_ENSG00000143248_ENST00000313961|hu_mus|hu_hu_hu_mus_False|18_78 (ssRNA)
RNA: B7 RNA with A92G, G123A
B12: chr1:60041781:60041782:+_ENSMUSG00000041040_ENSMUST00000036540|mus_hu|mus_mus_mus_hu_False|18_88 (ssRNA)
RNA: GGGAGUUCUACAGUCCGACGAUCAAGUUUACAAUAGUAAAGUAAAUCAAAUUUAGUCAAAUUUUCUUUUAUUUUCCUUCACAAAAGAAAAUCUUUAUAACCCAGUCCUAGUCUUGGCAGAGAAAGCAGCUAUAAAUUCUGACUCAACAGAGGAUUGAGCAUCA
B13: 168352429_168352549_4431_CDS_ENSG00000130396_ENST00000400822|human|control|control (ssRNA)
RNA: GGGAGUUCUACAGUCCGACGAUCAAUGUACUGCAAGUCUCUGCGCUCGAUCGUGCGGGGCUGCUGCUGAGGCUGCAGCUCCCGAAUGACUGUUUCCUGUGGCCGCUGGAGUGUGGAAGGCUUUUCGGGCUUCAUCUGCUGUGCCAACAGAGGAUUGAGCAUCA
B14: chr2:201681052:201681053:+_ENSG00000082153_ENST00000409600|hu_hu|FALSE|FALSE (ssRNA)
RNA: GGGAGUUCUACAGUCCGACGAUCUUUUACUUCAUCUUCAAAACCUUUCUCCAGGUAUUUGUAGCGCCUGAUUAACUUGUUAAAAACCUGAGCAAAUGCUUGCAUGGUCUCUAGAUCUUCUUGGGCUGCAAACACGCAGACAUCCAACAGAGGAUUGAGCAUCA

Biological target: T1, UNK ZnF1-3
Assay: nsRBNS (natural sequence RNA bind-n-seq); RBNS binding buffer (assumed for nsRBNS): 25 mM Tris pH 7.5, 150 mM KCl, 3 mM MgCl2, 0.01% Triton X-100, 500 ug/ml BSA, 20 U/ml SUPERase-In, 4 C; UNK is unkempt and MSI1 is Musashi-1; names of the RNAs are library labels; protein concentration not given here; high values mean tight binding

Binder	binding signal [enrichment R]
B1	0.274
B2	0.577
B3	1.59
B4	0.742
B5	0.799
B6	0.656
B7	1.08
B8	8.91
B9	6.42
B10	1.41
B11	0.919
B12	0.9
B13	0.667
B14	0.452

Reference: article PMC12136788
